Assay results published in PubChem BioAssay (NCATS).
Records with an inconclusive call do not appear. A call without a number means that no potency is given here. The source made the active and inactive calls. Calls come from the whole dose curve; as a rule, active = well fitted inhibition curve with a large enough effect; inconclusive = small, poorly fitted or top-dose-only effect; inactive = flat fitted curve, though single readings scatter.

How the values were obtained:
Assay in all cases: qHTS profiling for inhibitors of Plasmodium falciparum proliferation (AID 504749); note: nearly all actives have a fitted effect of over 60% in size
Settings in all cases: P. falciparum in erythrocytes, SYBR Green DNA, 72 h; series mostly up to 28.7 µM
[1] = test system: CP286
Summary of the method: (§1)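 SYBR Green fluorescence of parasite DNA, read after lysis and overnight dark incubation, measured growth over 72 h in erythrocyte culture at 0.3% parasitemia and 2.5% hematocrit. Data normalised to DMSO and 0.29 uM artemisinin, with plate-drift correction.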

[2] = test system: CP291
Summary of the method: as §1

[3] = test system: CP297
Summary of the method: as §1

[4] = test system: CP305
Summary of the method: as §1

[5] = test system: CP315
Summary of the method: as §1

[6] = test system: CP325
Summary of the method: as §1

[7] = test system: CP329
Summary of the method: as §1

[8] = test system: CP335
Summary of the method: as §1

[9] = test system: DFO2036
Summary of the method: as §1

[10] = test system: DIV14
Summary of the method: as §1

[11] = test system: DIV17
Summary of the method: as §1

[12] = test system: DIV30
Summary of the method: as §1

[13] = test system: Dd2
Summary of the method: as §1

[14] = test system: ECU
Summary of the method: as §1

[15] = test system: FAB9
Summary of the method: as §1

[16] = test system: GB4
Summary of the method: as §1

[17] = test system: HB3
Summary of the method: as §1

[18] = test system: ICS
Summary of the method: as §1

[19] = test system: JCK
Summary of the method: as §1

[20] = test system: N140
Summary of the method: as §1
Potency is the fitted concentration of half-maximal effect.

SMILES | Potency [1] | Potency [2] | Potency [3] | Potency [4] | Potency [5] | Potency [6] | Potency [7] | Potency [8] | Potency [9] | Potency [10] | Potency [11] | Potency [12] | Potency [13] | Potency [14] | Potency [15] | Potency [16] | Potency [17] | Potency [18] | Potency [19] | Potency [20]
NC/C=C/C(=O)O | inactive | inactive | inactive | inactive | inactive | inactive | inactive | inactive | inactive | inactive | inactive | inactive | inactive | inactive | inactive | inactive | inactive | inactive | inactive | inactive
Nc1nc(N)c2nc(-c3ccccc3)c(N)nc2n1 | inactive | inactive | inactive | inactive | inactive | inactive | inactive | – | inactive | inactive | inactive | inactive | inactive | 2.82 µM (active) | 3.16 µM (active) | 1.35 µM (active) | inactive | inactive | inactive | inactive
CN(C)CCCN1c2ccccc2Sc2ccc(C(F)(F)F)cc21 | – | inactive | inactive | inactive | inactive | inactive | inactive | – | – | 6.75 µM (active) | 5.36 µM (active) | – | – | 12.6 µM (active) | inactive | – | inactive | 10 µM (active) | – | –
CCOC(=O)C1=C(C)NC(C)=C(C(=O)OC)C1c1cccc(Cl)c1Cl (stereo not given) | inactive | – | inactive | inactive | inactive | inactive | – | – | inactive | inactive | inactive | inactive | inactive | inactive | inactive | inactive | inactive | – | inactive | inactive
O=C(CCCN1CCC(O)(c2cccc(C(F)(F)F)c2)CC1)c1ccc(F)cc1 | 10 µM (active) | – | – | – | – | – | – | 9.53 µM (active) | 10 µM (active) | 6.75 µM (active) | 13.5 µM (active) | – | 5.62 µM (active) | 2.24 µM (active) | – | 6.01 µM (active) | 12.6 µM (active) | 5.01 µM (active) | 12.6 µM (active) | 7.94 µM (active)
COc1ccc(CN(CCN(C)C)c2ccccn2)cc1 | inactive | inactive | – | inactive | inactive | inactive | inactive | – | inactive | – | – | – | – | inactive | inactive | 6.01 µM (active) | inactive | inactive | 1.26 µM (active) | –
C=CCc1ccccc1OCC(O)CNC(C)C (stereo not given) | – | – | – | – | – | – | – | – | – | 8.49 µM (active) | 8.49 µM (active) | – | 7.94 µM (active) | – | inactive | 7.57 µM (active) | – | 11.2 µM (active) | – | 11.2 µM (active)
CCC(=O)c1ccc2c(c1)N(CCCN(C)C)c1ccccc1S2 | – | – | inactive | – | inactive | – | – | – | – | 6.01 µM (active) | 4.78 µM (active) | – | 7.94 µM (active) | inactive | – | – | inactive | 8.91 µM (active) | – | –
Cc1nc2sccn2c(=O)c1CCN1CCC(=C(c2ccc(F)cc2)c2ccc(F)cc2)CC1 | – | – | – | inactive | inactive | inactive | inactive | – | – | – | 16.9 µM (active) | – | – | – | inactive | – | – | 8.91 µM (active) | – | –
CCCC(C(=O)OCCN(CC)CC)(c1ccccc1)c1ccccc1 | 12.6 µM (active) | 13.5 µM (active) | – | – | – | – | – | 8.49 µM (active) | – | 8.49 µM (active) | 7.57 µM (active) | 13.5 µM (active) | 14.1 µM (active) | 10 µM (active) | – | 10.7 µM (active) | – | 5.62 µM (active) | – | –
O=C(O)CN(CCN(CC(=O)O)CC(=O)O)CCN(CC(=O)O)CC(=O)O | inactive | – | inactive | – | inactive | inactive | inactive | inactive | inactive | inactive | – | inactive | inactive | inactive | inactive | – | inactive | inactive | inactive | inactive
COc1cc(C(=O)OCCCN2CCCN(CCCOC(=O)c3cc(OC)c(OC)c(OC)c3)CC2)cc(OC)c1OC | 10 µM (active) | – | – | – | – | – | – | 4.78 µM (active) | – | 9.53 µM (active) | 12 µM (active) | – | 12.6 µM (active) | 8.91 µM (active) | – | 13.5 µM (active) | – | 8.91 µM (active) | – | 12.6 µM (active)
CC(=O)[C@]1(O)Cc2c(O)c3c(c(O)c2[C@@H](O[C@H]2C[C@H](N)[C@H](O)[C@H](C)O2)C1)C(=O)c1ccccc1C3=O | 1.41 µM (active) | 9.53 µM (active) | – | 8.49 µM (active) | 15.1 µM (active) | – | 10.7 µM (active) | 1.69 µM (active) | 3.55 µM (active) | 4.78 µM (active) | 4.78 µM (active) | – | 0.158 µM (active) | 7.94 µM (active) | 11.2 µM (active) | 4.78 µM (active) | 4.47 µM (active) | 1.78 µM (active) | 8.91 µM (active) | 4.47 µM (active)
CN(C)CCN(Cc1cccs1)c1ccccn1 | – | – | 3.38 µM (active) | – | inactive | – | – | 8.49 µM (active) | – | 6.75 µM (active) | 6.01 µM (active) | – | 3.98 µM (active) | inactive | inactive | 3.79 µM (active) | inactive | – | – | 11.2 µM (active)
CC(C)[N+](C)(CCOC(=O)C1c2ccccc2Oc2ccccc21)C(C)C | – | – | – | – | inactive | – | – | – | – | – | – | inactive | – | – | – | – | – | – | inactive | –
CCN(CC)CCOCCOC(=O)C1(c2ccccc2)CCCC1 | 12.6 µM (active) | – | 6.75 µM (active) | 13.5 µM (active) | inactive | 15.1 µM (active) | inactive | 9.53 µM (active) | 12.6 µM (active) | 2.39 µM (active) | 3.79 µM (active) | 7.57 µM (active) | 2.51 µM (active) | 11.2 µM (active) | – | 6.01 µM (active) | 12.6 µM (active) | 1.41 µM (active) | – | 7.08 µM (active)
Cc1nc2ccccn2c(=O)c1CCN1CCC(C(=O)c2ccc(F)cc2)CC1 | – | – | inactive | inactive | inactive | inactive | inactive | – | inactive | 6.75 µM (active) | – | – | – | inactive | inactive | – | inactive | 8.91 µM (active) | inactive | inactive
